The list is not random: actives were taken first. Their share in the collection is about 1.1%.
PrP 5UTR inh: inhibition of PrP 5' UTR reporter expression; cell-based PrP 5' UTR mRNA reporter, plate reader; inhibition, % (no concentration beside the values); 340,000 tested, 0.35% active; in the data active means inhibition above about 52%
PfHsp40 rescue: compounds rescuing yeast from Plasmodium falciparum HSP40 toxicity; S. cerevisiae expressing PfHsp40, growth rescue, ATP luminescence; growth rescue, % at 12.5 µM; 340,000 tested, 0.68% active; in the data active means growth rescue above about 28%, passing the limit was not always enough;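 further: yeast W303a lacking pdr1 and pdr3 grown in galactose medium; growth measured after three days at 30 °C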
FadD28 binding: blocks FadD28 binding to the bisubstrate probe | fluorescence polarization | inhibition, % at 12.5 µM | 360,000 tested, 0.22% active; in the data active means inhibition above about 8.5%, passing the limit was not always enough
TcdB inh: TcdB glycohydrolase inhibition | P18177 | TcdB glycohydrolase enzymatic assay, plate reader | inhibition, % at 9.99 µM | 350,000 tested, 0.24% active | AID 652162; in the data active means inhibition above about 10%
BioA inh: blocks M. tuberculosis BioA enzyme activity; purified M. tuberculosis BioA enzyme, plate reader; inhibition, % at 9.99 µM; 360,000 tested, 0.096% active; AID 602481; in the data active means inhibition above about 40%
Of the large screens only hits and unclear results are named; the others gave an inactive call.

Cc1ccc(S(=O)(=O)N(C)C[C@@H]2Oc3c(NC(=O)Nc4ccccc4)cccc3C(=O)N([C@@H](C)CO)C[C@H]2C)cc1	none (no result: PrP 5UTR inh, PfHsp40 rescue, FadD28 binding)
COc1cccc(NC(=O)CN(C)C(=O)c2cccnc2Nc2cccc(C(F)(F)F)c2)c1	PfHsp40 rescue 299 (no result: TcdB inh)
NC1=NC[C@@H](Cc2ccc(O)cc2)N1CCC12CC3CC(CC(C3)C1)C2	PfHsp40 rescue 47.7
O=[N+]([O-])c1cccc(/C=N/n2cnnc2)c1O	none (no result: TcdB inh, BioA inh)
Cc1cccc(NC(=O)CN2C(=O)S/C(=C\c3ccc(-c4cccc(C(=O)O)c4C)o3)C2=O)c1	none (no result: FadD28 binding, BioA inh)
CCn1c(=O)c(CCC(=O)N2CCN(c3ccccn3)CC2)c(C)c2c(C)nn(-c3ccccc3)c21	PfHsp40 rescue 45
COC(=O)c1ccc(NC(=S)Nc2ccc(O)cc2)cc1	TcdB inh 10 (no result: BioA inh)
CCCNC(=O)Nc1ccc2c(c1)OC[C@H](C)N(Cc1cccnc1)C[C@H](C)[C@H](OC)CN(C)C2=O	none (no result: PrP 5UTR inh, PfHsp40 rescue, FadD28 binding, TcdB inh)
Cc1cc(C)nc(NC(N)=NCCc2ccccc2)n1	TcdB inh 10.3
Cc1noc(NS(=O)(=O)c2ccc(NC(=O)/C=C/c3ccc(Br)cc3)cc2)c1C	FadD28 binding 9.7
c1ccc(-c2nnc(OCC3CCCO3)c3ccccc23)cc1 (centres undefined)	TcdB inh 11
COc1ccccc1NS(=O)(=O)c1ccc(N/N=C/c2ccccc2OCC(=O)O)c([N+](=O)[O-])c1	FadD28 binding 18.9
CC=Cc1ccc2n(c1=O)C[C@H]1[C@H](CO)[C@@H](C(=O)NCC(F)(F)F)N(CCc3ccccc3)[C@@H]21 (mixture of isomers)	none (no result: PrP 5UTR inh, PfHsp40 rescue, FadD28 binding)
COc1ccc(C)cc1NC(=O)CSc1ccc(-c2ccccn2)nn1	none
CCc1cnc(N2[C@@H](C#N)[C@@H](c3ccc(C#Cc4ccccc4F)cc3)[C@@H]2CO)s1	none (no result: PrP 5UTR inh, PfHsp40 rescue, FadD28 binding)
O=C(O)c1ccccc1-c1c2cc(I)c(=O)c(I)c-2oc2c(I)c(O)c(I)cc12	PfHsp40 rescue 34
Cc1nn(Cc2ccc(F)cc2)c(Cl)c1/C=N/NC(=O)c1cccnc1	BioA inh 98
CN1CCN(C(=O)C[C@@H]2CC[C@H]3[C@H](COc4ccc(NC(=O)C5CCCC5)cc4C(=O)N3C)O2)CC1	none (no result: PrP 5UTR inh, PfHsp40 rescue, FadD28 binding, BioA inh)
O=C(Nc1cccc(-c2csc(Nc3ccccc3)n2)c1)c1ccccc1	PfHsp40 rescue 73
O=C(C[C@@H]1C[C@H]2c3cc(NC(=O)c4cccnc4)ccc3O[C@H]2[C@H](CO)O1)NCC(F)(F)F	none (no result: PrP 5UTR inh, PfHsp40 rescue, FadD28 binding)
COc1cccc(NC(=O)C[C@@H]2CC[C@@H]3[C@H](COc4ccc(NC(=O)C5CCC5)cc4C(=O)N3C)O2)c1	none (no result: PrP 5UTR inh, PfHsp40 rescue, FadD28 binding, BioA inh)
COc1cccc(NC(=O)N[C@@H]2CC[C@@H](CC(=O)N3CCN(C)CC3)O[C@H]2CO)c1	none (no result: PrP 5UTR inh, PfHsp40 rescue, FadD28 binding)
COc1cc(/C=C/C(=O)Nc2ccc(S(=O)(=O)Nc3onc(C)c3C)cc2)cc(OC)c1OC	none
CNC[C@H]1Oc2c(NC(=O)Nc3ccc(F)cc3)cccc2C(=O)N([C@@H](C)CO)C[C@@H]1C	none (no result: PrP 5UTR inh, PfHsp40 rescue, FadD28 binding)
NNC(=S)NC1CC2CC1C1C=CCC21 (centres undefined)	none
CSc1ccc(-c2nc3cnccn3c2Nc2ccc3c(c2)OCO3)cc1	BioA inh 61.5 (no result: TcdB inh)
C[C@H](NC(=O)C[C@H]1C=C[C@@H](NC(=O)c2cccnc2)[C@@H](CO)O1)c1ccccc1	none (no result: PrP 5UTR inh, PfHsp40 rescue, FadD28 binding)
O=C(c1ccccc1F)N1CC[C@@H]2[C@H](CO)Nc3ccc(-c4ccccc4)cc3[C@@H]21	none (no result: PrP 5UTR inh, PfHsp40 rescue, FadD28 binding)
CC(C)C(=O)Nc1ccc2c(c1)C(=O)N(C)[C@H]1CC[C@H](CC(=O)NCC3CC3)O[C@@H]1CO2	none (no result: PrP 5UTR inh, PfHsp40 rescue, FadD28 binding)
CCOc1ccc2c(ccc(/C=C/c3cc(C)c4cccnc4c3O)[n+]2C)c1	FadD28 binding 16 (no result: TcdB inh, BioA inh)
CCCN1[C@@H]2Cn3c(ccc(-c4ccccc4OC)c3=O)[C@H]1[C@@H](C(=O)NCc1ccccn1)[C@@H]2CO	none (no result: PrP 5UTR inh, PfHsp40 rescue, FadD28 binding)
C[C@@H]1CCCCO[C@H](CN(C)C(=O)Nc2ccc(F)cc2)[C@H](C)CN([C@@H](C)CO)C(=O)c2cc(NC(=O)CCC(F)(F)F)ccc2O1	none (no result: PrP 5UTR inh, PfHsp40 rescue, FadD28 binding)
COc1cc(C(O)c2nc3ccccc3s2)cc(OC)c1OC (centres undefined)	FadD28 binding 24
COc1ccc(NC(=O)Nc2cccc([N+](=O)[O-])c2)cc1Cl	FadD28 binding 16.4
C[C@H](CO)N1C[C@H](C)[C@@H](CN(C)S(C)(=O)=O)Oc2ncc(C#Cc3ccc(F)cc3)cc2C1=O	none (no result: PrP 5UTR inh, PfHsp40 rescue, FadD28 binding)
O=C(CNS(=O)(=O)c1ccccc1)N/N=C/c1ccc(O)cc1	TcdB inh 14 (no result: BioA inh)
COc1ccc(/C=C2/NC(=O)N(CC(=O)Nc3cccc(C)c3)C2=O)cc1O	FadD28 binding 18.1
c1ccc(-c2nc(-c3ccccn3)no2)cc1	none (no result: TcdB inh)
O=C(C[C@@H]1C[C@H]2c3cc(NC(=O)Nc4ccccc4)ccc3O[C@H]2[C@@H](CO)O1)NCc1ccccc1	none (no result: PrP 5UTR inh, PfHsp40 rescue, FadD28 binding)
Cc1noc(C)c1NC(=O)N(C)C[C@@H]1Oc2ccc(NC(=O)Nc3ccccc3)cc2C(=O)N([C@@H](C)CO)C[C@H]1C	none (no result: PrP 5UTR inh, PfHsp40 rescue, FadD28 binding)
O=C(COC(=O)c1ccc([N+](=O)[O-])o1)NC1CCCc2ccccc21 (centres undefined)	PfHsp40 rescue 261.5 (no result: FadD28 binding)
COc1ccc(NC(=O)Nc2ccc3c(c2)C(=O)N([C@H](C)CO)C[C@@H](C)[C@@H](CN(C)S(=O)(=O)c2ccc(F)cc2)OCCCC[C@@H](C)O3)cc1	none (no result: PrP 5UTR inh, PfHsp40 rescue, FadD28 binding)
CCc1cccc2c(C(=O)CN3C(=O)NC4(CCCCC4)C3=O)c[nH]c12	FadD28 binding 13
Cc1ccc(N(C)S(=O)(=O)c2cc(-c3cnc(C4CC4)o3)ccc2C)cc1	none
c1ccc2c(N3CCOCC3)nc(-c3ccncc3)nc2c1	none (no result: TcdB inh)
c1ccc(Nc2nc(-c3ccccn3)cs2)cc1	PfHsp40 rescue 317 (no result: TcdB inh)
COc1ccc(NC(=O)Nc2ccc3c(c2)[C@H]2C[C@H](CC(=O)N4CCOCC4)O[C@H](CO)[C@H]2O3)cc1	none (no result: PrP 5UTR inh, PfHsp40 rescue, FadD28 binding, TcdB inh)
O=C(O)CCNc1cc(N2CCN(C(=O)c3ccco3)CC2)c2noc3c2c1C(=O)c1ccccc1-3	FadD28 binding 22.2
COc1ccc(C(C)(C)C)cc1NC(=O)COC(=O)c1ccc([N+](=O)[O-])o1	PfHsp40 rescue 531.6
O=C(CCNC(=O)c1ccccc1Cl)N/N=C\c1ccc(O)cc1	TcdB inh 15
Cc1ccc(-c2nnc(OCCN3CCOCC3)c3ccccc23)cc1	none (no result: TcdB inh)
CCc1ccccc1N1C(=O)CC(N2CCc3ccccc32)C1=O (centres undefined)	PfHsp40 rescue 69 (no result: BioA inh)
Cc1ccc(S(=O)(=O)N[C@@H]2CC[C@H](CC(=O)N3CCC(Cc4ccccc4)CC3)O[C@@H]2CO)cc1	none (no result: PrP 5UTR inh, PfHsp40 rescue, FadD28 binding)
CCn1c(C)cc(/C=C2/NC(=O)N(CC(=O)Nc3cccc(C)c3)C2=O)c1C	none (no result: TcdB inh)
CCN(CC)S(=O)(=O)c1ccc(Cl)c(NC(=O)COC(=O)c2ccc([N+](=O)[O-])o2)c1	PfHsp40 rescue 49.1
N#CC1=C(N)C(C#N)(C#N)C2(C(=O)Nc3ccccc32)C2CCCC=C12 (centres undefined)	PfHsp40 rescue 30 (no result: TcdB inh)
COc1ccc(-c2csc(Nc3ccccc3)n2)cc1	PfHsp40 rescue 57 (no result: BioA inh)
